Measurements taken from ChEMBL document CHEMBL3988442, “University of Dundee, Small-Polar-MMV Screening Library” (2021).
For some assays here: Measured potencies and affinities stand elsewhere.

Experiments:
Parameters in all cases: scale not given: direction of the effect not stated beside the values
[1] = target: Protein translocase subunit SecA (Escherichia coli (strain K12)) (UniProt P10408); assay: Assay to Identify E. coli SecA ATPase Inhibitors; assay type: functional; settings: 30 µM
[2] = target: T1, Ubiquitin-activating enzyme e1, putative (Leishmania donovani (strain BPK282A1)) (UniProt E9BSI1); assay: Leishmania donovani Ubiquitin Activating Enzyme (LdE1); assay type: functional; settings: 30 µM
T1 sequence (whole entry): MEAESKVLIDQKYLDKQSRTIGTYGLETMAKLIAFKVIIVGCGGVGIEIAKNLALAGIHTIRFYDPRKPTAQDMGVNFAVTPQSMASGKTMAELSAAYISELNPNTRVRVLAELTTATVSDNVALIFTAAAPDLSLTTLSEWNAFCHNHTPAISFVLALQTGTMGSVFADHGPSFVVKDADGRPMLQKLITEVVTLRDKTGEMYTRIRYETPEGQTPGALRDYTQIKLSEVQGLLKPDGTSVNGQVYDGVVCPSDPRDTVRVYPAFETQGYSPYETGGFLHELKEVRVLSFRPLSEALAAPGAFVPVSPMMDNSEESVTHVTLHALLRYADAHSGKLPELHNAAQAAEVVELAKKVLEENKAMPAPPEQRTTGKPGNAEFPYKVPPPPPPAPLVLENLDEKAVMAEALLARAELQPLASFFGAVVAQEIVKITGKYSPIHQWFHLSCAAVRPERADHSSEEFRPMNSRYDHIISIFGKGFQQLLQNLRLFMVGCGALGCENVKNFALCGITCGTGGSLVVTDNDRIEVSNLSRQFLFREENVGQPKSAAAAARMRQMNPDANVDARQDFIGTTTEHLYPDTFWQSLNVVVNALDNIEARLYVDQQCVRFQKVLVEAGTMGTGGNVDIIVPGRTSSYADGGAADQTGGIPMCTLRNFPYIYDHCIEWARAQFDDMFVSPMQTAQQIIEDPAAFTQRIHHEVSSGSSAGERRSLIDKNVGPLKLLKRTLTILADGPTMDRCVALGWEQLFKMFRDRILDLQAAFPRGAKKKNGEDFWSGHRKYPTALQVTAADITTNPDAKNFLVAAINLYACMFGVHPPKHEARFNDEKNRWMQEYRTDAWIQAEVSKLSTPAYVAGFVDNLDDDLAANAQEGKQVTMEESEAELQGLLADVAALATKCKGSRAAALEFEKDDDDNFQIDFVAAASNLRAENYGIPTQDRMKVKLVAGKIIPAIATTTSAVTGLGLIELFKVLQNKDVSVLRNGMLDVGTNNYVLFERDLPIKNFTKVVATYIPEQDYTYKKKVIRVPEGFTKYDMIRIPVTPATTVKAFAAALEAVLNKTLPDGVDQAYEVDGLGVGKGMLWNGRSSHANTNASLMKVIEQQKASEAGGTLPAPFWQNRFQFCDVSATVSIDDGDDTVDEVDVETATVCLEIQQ

[3] = target: AMP-activated protein kinase, AMPK (Homo sapiens) (UniProt P54646+O43741+P54619+Q9UGJ0+Q9Y478+Q13131+Q9UGI9); assay: AMP-dependent Kinase enzyme assay. An in vitro enzyme assay that detects ADP turnover that is directly proportional to AMPK activity. This uses naive AMPK that is activated during the assay with MK-8722; assay type: functional; settings: 30 µM
[4] = target: Sialic acid-binding Ig-like lectin 9 (Homo sapiens) (UniProt Q9Y336); assay: Hs-Siglec9 ALPHAscreen SOP 20170721; settings: 10 µM
Trypanosoma cruzi = assay: Trypanosoma cruzi phosphomannomutase and mannose-1-phosphate guanylyltransferase assay; assay type: functional; settings: 10 µM
[5] = target: T2, Arginase-2, mitochondrial (Homo sapiens) (UniProt P78540); assay: in vitro enzyme assay to detect the production of urea directly proportional to the activity of Arginase II; assay type: functional; settings: 33.3 µM; also: in the data most compounds retested in dose-response had high values
T2 sequence (whole entry): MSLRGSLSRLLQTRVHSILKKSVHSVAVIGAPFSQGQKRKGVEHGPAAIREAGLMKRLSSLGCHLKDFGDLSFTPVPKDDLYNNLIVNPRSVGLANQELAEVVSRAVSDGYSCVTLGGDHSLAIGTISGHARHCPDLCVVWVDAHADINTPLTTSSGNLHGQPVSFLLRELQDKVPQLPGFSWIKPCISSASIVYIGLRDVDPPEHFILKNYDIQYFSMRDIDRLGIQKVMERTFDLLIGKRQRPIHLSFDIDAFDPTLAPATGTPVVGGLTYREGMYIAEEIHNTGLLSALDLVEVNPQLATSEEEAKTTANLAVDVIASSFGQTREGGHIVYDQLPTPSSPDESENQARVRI

[6] = target: T3, Proteasome subunit beta (Trypanosoma cruzi) (UniProt O96673); assay: Trypanosoma cruzi proteasome chymotrypsin-like activity (TcProtChymo) assay.; also: in the data most compounds retested in dose-response had high values; assay type: functional; settings: 9.37 µM
T3 sequence (whole entry): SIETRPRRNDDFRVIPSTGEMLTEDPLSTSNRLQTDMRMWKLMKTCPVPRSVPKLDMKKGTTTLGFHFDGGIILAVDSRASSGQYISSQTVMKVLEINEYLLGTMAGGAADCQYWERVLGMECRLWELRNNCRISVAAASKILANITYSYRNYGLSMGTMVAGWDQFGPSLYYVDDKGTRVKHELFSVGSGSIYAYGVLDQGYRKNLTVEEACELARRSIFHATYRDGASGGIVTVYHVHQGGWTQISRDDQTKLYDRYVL

Homo sapiens = species: Homo sapiens; assay: To identify inhibition of the IFN signalling (Jak-Stat) pathway via expression of an eGFP reporter gene under the control of an IFN-stimulated response element (ISRE) containing MxA promoter.; assay type: functional; settings: 30 µM
[7] = target: T4, Tyrosyl-tRNA synthetase, putative (Trypanosoma cruzi (strain CL Brener)) (UniProt Q4DSP6); assay: Trypanosoma cruzi tyrosyl tRNA synthetase (TcYRS) _High Tyrosine SOP; assay type: functional; settings: 30 µM; also: in the data most compounds retested in dose-response had high values
T4 sequence (whole entry): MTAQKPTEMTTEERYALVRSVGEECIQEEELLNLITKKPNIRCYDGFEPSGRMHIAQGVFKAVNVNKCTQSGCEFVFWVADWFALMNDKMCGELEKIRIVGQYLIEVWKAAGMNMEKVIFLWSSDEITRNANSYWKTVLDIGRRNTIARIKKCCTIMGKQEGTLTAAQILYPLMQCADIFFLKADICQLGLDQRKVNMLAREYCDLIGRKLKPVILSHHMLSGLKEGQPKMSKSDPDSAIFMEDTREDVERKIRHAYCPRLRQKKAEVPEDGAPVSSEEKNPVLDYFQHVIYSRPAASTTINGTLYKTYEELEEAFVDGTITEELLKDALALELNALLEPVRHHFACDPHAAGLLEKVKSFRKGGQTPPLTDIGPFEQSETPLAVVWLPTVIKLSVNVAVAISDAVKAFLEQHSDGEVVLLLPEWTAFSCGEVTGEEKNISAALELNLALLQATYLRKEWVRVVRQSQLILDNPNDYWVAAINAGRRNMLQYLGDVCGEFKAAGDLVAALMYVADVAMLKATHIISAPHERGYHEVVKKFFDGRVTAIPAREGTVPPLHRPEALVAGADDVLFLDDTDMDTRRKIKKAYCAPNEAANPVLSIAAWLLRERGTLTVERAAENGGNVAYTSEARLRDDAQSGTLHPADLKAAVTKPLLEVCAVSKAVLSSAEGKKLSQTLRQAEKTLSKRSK

[8] = target: T4, Tyrosyl-tRNA synthetase, putative (Trypanosoma cruzi (strain CL Brener)); assay: Trypanosoma cruzi tyrosyl tRNA synthetase (TcYRS) SOP; assay type: functional; settings: 30 µM
[9] = target: Chromo domain-containing protein 1 (Saccharomyces cerevisiae (strain ATCC 204508 / S288c) (Baker's yeast)) (UniProt P32657); assay: ScCHD-1 Enzyme Inhibition Assay; assay type: functional; settings: 30 µM; also: in the data most compounds retested in dose-response had high values
Sequence of Chromo domain-containing protein 1 (Saccharomyces cerevisiae (strain ATCC 204508 / S288c) (Baker's yeast)) (P32657 whole entry, the tested form may be a part): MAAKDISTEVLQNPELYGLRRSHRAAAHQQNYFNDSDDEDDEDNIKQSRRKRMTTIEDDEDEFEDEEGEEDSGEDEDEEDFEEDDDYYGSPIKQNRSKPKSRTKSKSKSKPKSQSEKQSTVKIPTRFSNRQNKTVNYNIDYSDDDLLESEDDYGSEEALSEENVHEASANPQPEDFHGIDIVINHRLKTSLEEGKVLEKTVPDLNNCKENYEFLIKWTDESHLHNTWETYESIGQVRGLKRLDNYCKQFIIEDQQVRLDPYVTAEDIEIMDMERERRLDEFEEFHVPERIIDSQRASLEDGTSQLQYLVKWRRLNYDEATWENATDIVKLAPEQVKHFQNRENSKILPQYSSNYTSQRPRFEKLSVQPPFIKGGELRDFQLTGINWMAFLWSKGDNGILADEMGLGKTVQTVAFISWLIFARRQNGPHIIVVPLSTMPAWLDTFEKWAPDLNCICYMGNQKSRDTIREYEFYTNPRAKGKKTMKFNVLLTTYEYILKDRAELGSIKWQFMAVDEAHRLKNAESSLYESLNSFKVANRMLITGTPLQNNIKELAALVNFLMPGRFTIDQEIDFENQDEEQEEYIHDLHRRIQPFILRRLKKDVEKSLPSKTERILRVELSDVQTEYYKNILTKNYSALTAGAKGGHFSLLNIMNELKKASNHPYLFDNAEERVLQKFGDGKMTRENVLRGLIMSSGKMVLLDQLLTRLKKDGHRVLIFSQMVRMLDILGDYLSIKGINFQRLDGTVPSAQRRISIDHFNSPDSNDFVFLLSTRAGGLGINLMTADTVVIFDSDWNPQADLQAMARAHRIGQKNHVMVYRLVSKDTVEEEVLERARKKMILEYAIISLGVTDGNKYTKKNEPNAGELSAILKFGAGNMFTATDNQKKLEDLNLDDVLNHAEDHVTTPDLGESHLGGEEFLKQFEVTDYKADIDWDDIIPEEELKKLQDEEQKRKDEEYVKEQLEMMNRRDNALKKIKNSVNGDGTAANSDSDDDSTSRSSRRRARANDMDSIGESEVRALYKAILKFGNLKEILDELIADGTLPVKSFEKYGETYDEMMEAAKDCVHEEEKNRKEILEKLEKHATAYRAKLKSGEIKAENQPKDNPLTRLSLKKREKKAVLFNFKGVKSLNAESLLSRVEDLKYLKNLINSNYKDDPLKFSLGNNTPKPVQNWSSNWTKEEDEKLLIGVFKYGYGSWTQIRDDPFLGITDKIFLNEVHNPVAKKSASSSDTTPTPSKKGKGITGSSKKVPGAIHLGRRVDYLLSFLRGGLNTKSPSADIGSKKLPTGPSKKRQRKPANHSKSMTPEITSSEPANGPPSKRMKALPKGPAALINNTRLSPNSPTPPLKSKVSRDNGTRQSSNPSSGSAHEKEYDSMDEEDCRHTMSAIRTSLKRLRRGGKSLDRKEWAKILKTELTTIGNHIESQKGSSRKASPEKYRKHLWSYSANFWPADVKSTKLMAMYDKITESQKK

Sequence of Protein translocase subunit SecA (Escherichia coli (strain K12)) (P10408 whole entry): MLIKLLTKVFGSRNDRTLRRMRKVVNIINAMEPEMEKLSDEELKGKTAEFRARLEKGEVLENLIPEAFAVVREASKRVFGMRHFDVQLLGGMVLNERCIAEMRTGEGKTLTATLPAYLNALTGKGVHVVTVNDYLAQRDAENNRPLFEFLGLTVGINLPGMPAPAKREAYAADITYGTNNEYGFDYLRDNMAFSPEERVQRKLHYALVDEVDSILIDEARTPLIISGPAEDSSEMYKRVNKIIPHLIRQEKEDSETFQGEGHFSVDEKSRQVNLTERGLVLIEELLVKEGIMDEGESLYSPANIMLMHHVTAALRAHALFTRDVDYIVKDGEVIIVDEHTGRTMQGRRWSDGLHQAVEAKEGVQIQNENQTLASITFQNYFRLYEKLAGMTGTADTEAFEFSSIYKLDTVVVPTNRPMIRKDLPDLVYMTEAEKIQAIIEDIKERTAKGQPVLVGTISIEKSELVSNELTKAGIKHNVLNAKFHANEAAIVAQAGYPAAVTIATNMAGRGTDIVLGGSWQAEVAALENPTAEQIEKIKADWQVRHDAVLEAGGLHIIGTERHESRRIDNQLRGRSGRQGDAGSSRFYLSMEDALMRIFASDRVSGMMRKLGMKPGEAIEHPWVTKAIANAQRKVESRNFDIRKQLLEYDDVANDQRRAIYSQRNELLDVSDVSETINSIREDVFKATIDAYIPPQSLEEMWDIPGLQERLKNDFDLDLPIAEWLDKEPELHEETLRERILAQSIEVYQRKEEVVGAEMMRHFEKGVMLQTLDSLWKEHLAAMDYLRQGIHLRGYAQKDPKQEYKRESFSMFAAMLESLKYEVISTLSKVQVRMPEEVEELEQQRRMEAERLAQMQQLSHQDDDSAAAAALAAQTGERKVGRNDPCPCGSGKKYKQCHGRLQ
Sequence of Sialic acid-binding Ig-like lectin 9 (Homo sapiens) (Q9Y336 whole entry): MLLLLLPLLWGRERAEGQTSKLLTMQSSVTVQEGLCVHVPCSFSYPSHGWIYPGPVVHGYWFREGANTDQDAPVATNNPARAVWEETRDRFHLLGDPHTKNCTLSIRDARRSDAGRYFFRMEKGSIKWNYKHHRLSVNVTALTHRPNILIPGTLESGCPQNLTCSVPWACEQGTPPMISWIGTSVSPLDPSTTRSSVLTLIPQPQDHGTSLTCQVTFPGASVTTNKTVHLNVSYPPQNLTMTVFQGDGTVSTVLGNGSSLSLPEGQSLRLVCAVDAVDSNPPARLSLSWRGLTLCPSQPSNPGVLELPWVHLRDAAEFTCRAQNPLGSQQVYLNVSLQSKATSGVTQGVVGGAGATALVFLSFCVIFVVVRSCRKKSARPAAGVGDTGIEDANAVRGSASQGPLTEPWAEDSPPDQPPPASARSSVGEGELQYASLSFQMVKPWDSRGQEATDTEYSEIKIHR

Row | SMILES | Percent Effect [1] [%] | Percent Effect [2] [%] | Percent Effect [3] [%] | Percent Effect [4] [%] | Percent Effect (Trypanosoma cruzi) [%] | Percent Effect [5] [%] | Percent Effect [6] [%] | Percent Effect (Homo sapiens) [%] | Percent Effect [7] [%] | Percent Effect [8] [%] | Percent Effect [9] [%]
1 | NC(=O)C1CCN(CCc2ccc(NC(=O)C3CCC3)cc2)CC1 | -4.73 | 8.11 | -5.62 | 9.13 | 2.14 | -0.554 | 2.87 | 6.62 | 6.93 | 23.2 | -5.51
2 | COc1ccc(C(CO)NC(=O)Nc2cccnc2)cc1 (stereo not given) | -4.93 | -2.7 | -0.874 | 3.21 | -3.86 | -3.81 | 10.9 | 10.2 | -0.529 | -4.88 | -2.24
3 | Cc1ccc(NS(=O)(=O)CC2=NC(=O)n3cccc3C2=O)cc1 | -4.7 | -4 | -2.73 | 6.4 | 1.97 | -3.7 | 3.7 | -2.44 | -10.6 | -17.9 | -2.6
4 | OC(CN1CCCCCCC1)c1ccc(F)cc1 (stereo not given) | 0.984 | 10.5 | -3.76 | -5.28 | 7.33 | -1.15 | 15.4 | 11.7 | 7.35 | 19.5 | -11.6
5 | Cn1ccnc1-c1cccc(NC(=O)NCCCO)c1 | -0.628 | 6.94 | -4.42 | 2.52 | 0.875 | 19.4 | 11.8 | 15.7 | 5.26 | 7.69 | -4.21
6 | COCc1c(C(=O)O)nnn1Cc1cccc(C(F)(F)F)c1 | -0.917 | 9.33 | -2.19 | 0.663 | -4.13 | -8.98 | 14.1 | 5.79 | 3.17 | 10.3 | -10.2
7 | CCc1nc(NS(=O)(=O)c2cc(C)ccc2F)no1 | -0.155 | 0 | -9.72 | 8.2 | 6.13 | 15.1 | 3.84 | 1.84 | 2.73 | 6.17 | -2.85
8 | Cc1nc(C)n(C2CCCN(C(=O)c3ccc4c(c3)COC4)C2)n1 (stereo not given) | -2.83 | 13.5 | -5.96 | 7.05 | 7.15 | 2.4 | -4.67 | 6.78 | 2.97 | 11 | 0.576
9 | Cc1cc(CN(C)C(=O)c2cccc(N3CCCC3=O)c2)no1 | -1.16 | 20.2 | -7.29 | -9 | -4.25 | -0.76 | 12.2 | 13.3 | 3.45 | 16.5 | -4.16
10 | COc1ccc(C(=O)N2CCCCC2Cn2cccn2)c(F)c1 (stereo not given) | -1.68 | 15.6 | 2.24 | 6.84 | 1.5 | -1.42 | 13.7 | -14.3 | 6.8 | 14.6 | -9.15
